Giardia kill – Small Molecules that selectively kill Giardia lamblia: qHTS | AID 540267, 2011 | activity change, % at 7.66 µM, hits read low | Giardia lamblia trophozoite viability | 340,000 tested, 0.15% active; in the data active = activity change below about -80%; inconclusive = between about -30% and that limit;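 also: parasites exposed to compound for two days anaerobically before the ATP read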
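Each well holds 100 Giardia trophozoites and compound. After two days (48 hrs) at 37 deg C in anaerobic conditions, ATP is quantified by luminescence.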
IL2 activator – qHTS of IL-2 Activators; IL-2 activation reporter assay, cell-based qHTS; stimulated with anti-CD3/CD4/CD28 beads; in transgenic mouse T cells; activation, % (series mostly up to about 46 µM); 360,000 tested, 0.065% active; AID 652025, 2013; in the data active = activation above about 50%; inconclusive = mostly about 30% to 49%
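Unstimulated transgenic mouse T cells preincubated 60 min with compound, then stimulated with anti-CD3/anti-CD4-coated beads plus anti-CD28 for 18 h at 37 degrees C. IL-2 response read as EGFP and DsRed fluorescence by plate cytometry.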
RXFP1 antag – qHTS Assay for Antagonists of the Relaxin Receptor RXFP1. AID 1259400, 2018. activity change, negative = inhibition, % at 57.5 µM. HEK293-RXFP1, relaxin-stimulated cAMP HTRF, 30 min; active compounds read low. Relaxin receptor 1 (Homo sapiens), Q9HBX9. 350,000 tested, 0.59% active;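 active = activity change of -60% or lower, but not beyond a set lower limit; inconclusive = change between -60% and -40%, or beyond the set limit; inactive = change above -40%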
Target sequence (Q9HBX9 whole entry, looked up): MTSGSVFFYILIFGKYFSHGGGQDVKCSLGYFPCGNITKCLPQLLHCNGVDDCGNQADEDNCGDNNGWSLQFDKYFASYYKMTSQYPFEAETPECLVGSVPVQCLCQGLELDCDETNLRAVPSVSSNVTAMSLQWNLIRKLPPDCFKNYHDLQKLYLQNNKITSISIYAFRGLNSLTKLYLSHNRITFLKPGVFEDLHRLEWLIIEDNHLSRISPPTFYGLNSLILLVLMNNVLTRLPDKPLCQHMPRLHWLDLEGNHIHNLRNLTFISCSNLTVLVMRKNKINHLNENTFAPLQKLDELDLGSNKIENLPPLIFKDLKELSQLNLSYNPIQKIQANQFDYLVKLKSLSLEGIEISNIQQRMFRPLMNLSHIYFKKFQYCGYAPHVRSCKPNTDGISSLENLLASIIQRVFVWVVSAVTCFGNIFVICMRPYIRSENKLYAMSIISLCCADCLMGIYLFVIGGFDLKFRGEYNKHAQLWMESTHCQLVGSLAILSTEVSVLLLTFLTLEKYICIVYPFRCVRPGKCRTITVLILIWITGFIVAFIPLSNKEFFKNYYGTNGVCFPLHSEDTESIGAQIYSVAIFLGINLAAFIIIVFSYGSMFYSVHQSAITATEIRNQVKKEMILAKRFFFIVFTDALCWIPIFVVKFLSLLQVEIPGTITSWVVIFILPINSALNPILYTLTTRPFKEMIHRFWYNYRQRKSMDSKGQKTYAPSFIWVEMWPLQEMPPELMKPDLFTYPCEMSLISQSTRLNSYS
RXFP1 ag – qHTS Assay for Agonists of the Relaxin Receptor RXFP1; HEK293T-RXFP1 cAMP TR-FRET, 30 min; response scale: percent of porcine relaxin response, buffer zero; 370,000 tested, 0.3% active; Relaxin receptor 1 (Homo sapiens), Q9HBX9; Potency, µM (titrated, usually from 57.5 µM), actives largely listed as activators; AID 2676, 2010; also: nearly all actives have a fitted effect of over 60% in size
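HEK293T cells stably expressing RXFP1 were pretreated with the PDE4 inhibitor Ro 20174, exposed to compounds for 30 min at 37C, lysed, and cAMP was read by TR-FRET. Data normalized to buffer (basal) and 29 nM porcine relaxin (100%).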
BRCA1 expr up – qHTS Assay to Identify Small Molecule Activators of BRCA1 Expression | MCF7-BRCA1-FFLuc reporter, luminescence, 48 h; response scale: scaled: vehicle 0%, 10 µM genistein 100% | Potency, µM (titrated, usually from 46.1 µM), most hits filed as activators | 380,000 tested, 1.1% active | AID 624202, 2012; also: nearly all actives have a fitted effect of over 80% in size
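Activators of BRCA1 expression were detected as increased firefly luciferase luminescence in engineered MCF7 cells after 48 h compound incubation. Signals were scaled to genistein 10 microM as full activation.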
NPSR antagonist – qHTS Assay for Antagonists of the Neuropeptide S Receptor: cAMP Signal Transduction; 220,000 tested, 1% active; Q6W5P4; AID 1461, 2008; CHO-NPSR cells, cAMP TR-FRET, antagonist mode; Potency, µM (highest dose often 38.3 µM), usual class: inhibitors; also: nearly all actives have a fitted effect of over 50% in size
A number is an active result. Shown are actives, neighbours in structure and some others; about 1.9% of the full set was active somewhere. Unless noted, calls follow the shape of the dose curve; as a rule, active = well fitted curve in the direction sought with a large enough effect; inconclusive = small, poorly fitted or top-dose-only effect, or another doubt; inactive = no such curve, though single readings can be large; an effect the other way counts as inactive or inconclusive.

Results for CNc1ccc2oc(C[C@H]3O[C@@]4(CC[C@H]3C)O[C@H]([C@H](C)C(=O)c3ccc[nH]3)[C@H](C)C[C@H]4C)nc2c1C(=O)O ?
Giardia kill: inactive; IL2 activator: inactive; RXFP1 ag: inactive; BRCA1 expr up: inactive; NPSR antagonist: 7.94µM

How did O=[N+]([O-])c1ccc(-c2ccccc2)c([As](=O)(O)O)c1 do in these assays?
Giardia kill: -81.9; IL2 activator: inactive; RXFP1 antag: inactive; RXFP1 ag: inactive; BRCA1 expr up: inactive; NPSR antagonist: inactive

What do the screens show for `O=[N+]([O-])c1ccc2c(c1)C(c1ccccc1)=NCCN2`?
Giardia kill: inactive; IL2 activator: inactive; RXFP1 antag: inactive; RXFP1 ag: inactive; BRCA1 expr up: inactive

How did O=C(c1cc2ccccn2n1)N1CCN(Cc2ccccc2)CC1 do in these assays?
Giardia kill: inactive; IL2 activator: inactive; RXFP1 antag: inactive; RXFP1 ag: inactive; BRCA1 expr up: 10µM; NPSR antagonist: inactive

What do the screens show for `CCNC(C)Cc1ccc2c(c1)OCO2` (configuration not stated)?
RXFP1 antag: inactive

What do the screens show for `O=C(c1cc(-c2ccccc2)on1)N1CCC2(CC1)OCCO2`?
RXFP1 ag: inactive; NPSR antagonist: inactive

Results for CN1CCN(c2ccc([N+](=O)[O-])c3no[n+]([O-])c23)CC1 ?
Giardia kill: inactive; IL2 activator: inactive; RXFP1 antag: -87.4; RXFP1 ag: inactive; BRCA1 expr up: inactive; NPSR antagonist: 10µM

Results for CN(C)c1ccc(/C=C/[N+](=O)[O-])cc1 ?
Giardia kill: inactive; IL2 activator: 97.2; RXFP1 antag: inactive; RXFP1 ag: inactive; BRCA1 expr up: inactive; NPSR antagonist: inactive

What do the screens show for `CCOC(=O)C1(CCc2ccccc2)CCN(Cc2cccc3cnccc23)CC1`?
Giardia kill: inactive; IL2 activator: inactive; RXFP1 antag: -83.2; RXFP1 ag: inactive; BRCA1 expr up: inactive; NPSR antagonist: inactive

How did O=P(Nc1ccccc1)(Oc1ccccc1)Oc1ccccc1 do in these assays?
Giardia kill: inactive; IL2 activator: inactive; RXFP1 antag: inactive; RXFP1 ag: inactive; BRCA1 expr up: inactive; NPSR antagonist: inactive

How did COc1cc(CC#N)cc(OC)c1OC do in these assays?
RXFP1 antag: inactive

Results for CCN(CC)C(=O)N[C@@H]1C=C2c3cccc4[nH]cc(c34)C[C@@H]2N(C)C1 ?
RXFP1 antag: inactive

How did Nc1c2c(nc3sc4c(c13)CCCC4)CCCCC2 do in these assays?
Giardia kill: inactive; IL2 activator: inactive; RXFP1 antag: inactive; RXFP1 ag: inactive; BRCA1 expr up: inconclusive; NPSR antagonist: inactive

Results for Cc1cccc(N2C(=O)NC(=O)/C(=C\c3cccn3-c3ccc(Cl)cc3)C2=O)c1 ?
Giardia kill: inactive; IL2 activator: inactive; RXFP1 antag: -70.9; RXFP1 ag: inactive; BRCA1 expr up: inactive; NPSR antagonist: inconclusive

What do the screens show for `Cc1ccc(N2C(=O)NC(=O)/C(=C\C=C\c3ccco3)C2=O)cc1`?
Giardia kill: inactive; IL2 activator: inactive; RXFP1 antag: inactive; RXFP1 ag: inactive; BRCA1 expr up: inactive; NPSR antagonist: inconclusive

Results for Cc1cccc(N2C(=O)NC(=O)/C(=C\C=C\c3ccco3)C2=O)c1 ?
Giardia kill: inactive; IL2 activator: inactive; RXFP1 antag: -68.0; RXFP1 ag: inactive; BRCA1 expr up: inactive; NPSR antagonist: inconclusive

Results for O=C(c1cc2ccccn2n1)N1CCC2(CC1)OCCO2 ?
Giardia kill: inactive; IL2 activator: inactive; RXFP1 antag: inactive; RXFP1 ag: inactive; BRCA1 expr up: inactive; NPSR antagonist: inactive

Results for O=C(CCCCCn1c(=S)[nH]c2ccccc2c1=O)N1CCC2(CC1)OCCO2 ?
Giardia kill: inactive; IL2 activator: inactive; RXFP1 antag: -82.9; RXFP1 ag: inactive; BRCA1 expr up: inactive; NPSR antagonist: inconclusive

What do the screens show for `O=c1[nH]c(=S)n(C2CC2)c(O)c1C=NCc1ccc(F)cc1`?
Giardia kill: inactive; IL2 activator: inactive; RXFP1 antag: inactive; RXFP1 ag: 25.1µM; BRCA1 expr up: inactive; NPSR antagonist: inactive

How did C[C@@H]1O[C@@H](O[C@@H]2C=C3CC[C@@H]4[C@@H](CC[C@]5(C)[C@H](c6ccc(=O)oc6)CC[C@@]45O)[C@@]3(C)CC2)[C@H](O)[C@H](O)[C@H]1O do in these assays?
BRCA1 expr up: inactive

How did O=C(Cn1c(=S)[nH]c2ccccc2c1=O)N1CCC2(CC1)OCCO2 do in these assays?
Giardia kill: inactive; IL2 activator: inactive; RXFP1 antag: inactive; RXFP1 ag: inactive; BRCA1 expr up: inactive; NPSR antagonist: inactive

How did Cc1ccc(N2C(=O)NC(=O)/C(=C\C=C\c3ccco3)C2=O)cc1C do in these assays?
Giardia kill: inactive; IL2 activator: inactive; RXFP1 antag: -70.1; RXFP1 ag: inactive; BRCA1 expr up: inactive; NPSR antagonist: 12.6µM

Results for O=C(c1cc(-c2cccc(Cl)c2)on1)N1CCOCC1 ?
Giardia kill: inactive; IL2 activator: inactive; RXFP1 antag: inactive; RXFP1 ag: inactive; BRCA1 expr up: 10µM

What do the screens show for `O=[N+]([O-])c1ccc(N(CCO)CCO)c2c1no[n+]2[O-]`?
IL2 activator: inactive; RXFP1 antag: inactive; BRCA1 expr up: inactive

How did CC(O)CN1CCN(CC(=O)[O-])CCN(CC(=O)[O-])CCN(CC(=O)[O-])CC1.[Gd+3] (configuration not stated) do in these assays?
RXFP1 antag: inactive

How did Cc1cccc(NP(=O)(Oc2ccccc2)Oc2ccccc2)c1C do in these assays?
Giardia kill: inactive; IL2 activator: inactive; RXFP1 antag: -64.3; RXFP1 ag: inactive; BRCA1 expr up: inactive

What do the screens show for `Cc1ncc([N+](=O)[O-])n1CCOc1nonc1N`?
Giardia kill: -86.5; IL2 activator: inactive; RXFP1 antag: inactive; RXFP1 ag: inactive; BRCA1 expr up: inactive; NPSR antagonist: inactive

What do the screens show for `Nc1c2c(nc3sc4c(c13)CCCC4)CCCC2`?
Giardia kill: inactive; IL2 activator: inactive; RXFP1 antag: inactive; RXFP1 ag: inactive; BRCA1 expr up: 4.47µM; NPSR antagonist: inactive

How did Nc1c(Cl)c(Cl)c(Cl)c(Cl)c1Cl do in these assays?
RXFP1 antag: inactive

What do the screens show for `O=c1c2ccccc2[nH]c(=S)n1-c1ccc2c(c1)OCCO2`?
Giardia kill: inactive; IL2 activator: inactive; RXFP1 antag: inactive; RXFP1 ag: inconclusive; BRCA1 expr up: 10µM; NPSR antagonist: inactive

How did CC(C)=CC1C(C(=O)OCN2C(=O)C3=C(CCCC3)C2=O)C1(C)C (configuration not stated) do in these assays?
RXFP1 antag: -94.6

Screens as filed in PubChem BioAssay.
